This is part of a sample that, as a whole, favours compounds with a hit. Of some 83,000 tested, about 20% had one in any assay.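 Single-dose data. Exposure time 48 hours. Values below 10 considered active.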 Active and inactive are the calls of the source.
test system: 786-0 renal; test: NCI-60 one-dose screen, 48 h (100 = growth as untreated, 0 = no growth, -100 = all killed); conditions: 10 µM unless noted

| SMILES | growth |
| --- | --- |
| c1ccc(-c2nc3ccccc3[nH]2)c(OCCCCCOc2ccccc2-c2nc3ccccc3[nH]2)c1 | 93% (inactive) |
| COc1ccc(NC(=O)c2ccc(Nc3ncnc4c3cnn4-c3cccc(F)c3)cc2)cc1 | 104% (inactive) |
| Cc1c2ncccc2nc2[nH]c3ccc(OCCN(C)C)cc3c12 | 25.2% (inactive) |
| Cc1ccc2cnc(N)c(C#Cc3cc(C(=O)Nc4ccc(CN5CCN(C)CC5)c(C(F)(F)F)c4)cnc3C)c2c1 | -82.8% (active) |
| Cc1ccc2c(c1)sc1nc(-c3c[nH]c4ccccc34)c(Nc3ccccc3)n12 | 105% (inactive) |
| C(=C(\C1=NCCN1)n1ccc2ccccc21)/c1ccccc1 | 98.3% (inactive) |
| Cc1ccc2c(c1)=C/C(=C\c1cc(-c3ccccc3)[nH]c1O)C(=O)N=2 | 41.6% (inactive) |
| Cc1cc(Cl)nc(N2CCN(CCNc3ccnc4cc(Cl)ccc34)CC2)n1 | 49.1% (inactive) |
| O=C(NNc1nc2cc(F)ccc2n2c(CN3CCOCC3)ccc12)c1ccccc1 | 6.29% (active) |
| CCN(CC)CCOc1ccc(/C(=C(\C)Cc2ccc(OC)cc2)c2ccc(OC(=O)NCc3ccccc3)cc2)cc1 | 56.7% (inactive) |
| COC(=O)c1c2c(c[n+]([O-])c1C)C(=O)C=C(NCc1ccccc1)C2=O | -69% (active) |
| O=S(=O)(Nc1cc(F)cc(F)c1)c1ccc(-c2cnc(C3CC3)o2)cc1 | 35.5% (inactive) |
| COc1ccc2c(c1)CC[C@@H]1[C@@H]2CC[C@]2(C)c3c(cc(C#N)c4c3sc3ccccc34)C[C@@H]12 | 111% (inactive) |
| C=C(c1ccc(C(=O)O)c(F)c1)c1cc2c(cc1C)C(C)(C)CCC2(C)C | 96.6% (inactive) |
| C[C@@H]1CN(c2cnc(C(=O)Nc3cc(F)cc4cccnc34)cn2)C[C@H](C)N1 | 60.6% (inactive) |
| c1cc(OCCN2CCCCC2)ccc1CNc1ccc2nc(CCC3CCCCC3)[nH]c2c1 | -61% (active) |
| COc1cc(/C=C/C(=O)c2cc(OC)c(OC)c(OC)c2)ccc1Oc1nc2c(c(=O)n(C)c(=O)n2C)n1C | -87.4% (active) |
| Clc1cccc(C2Cc3cnccc3-c3[nH]c4ccncc4c32)c1 (stereo unspecified) | 59.7% (inactive) |
| C=CCn1cc(-c2nc3ccccc3s2)c2cc(-c3ccc4c5c(cccc35)C(=O)N(CCO)C4=O)ccc21 | 97.6% (inactive) |
| CC(C)CCC[C@@H](C)[C@H]1CC[C@H]2[C@@H]3CC=C4c5sc(Nc6cc(C(F)(F)F)cc(C(F)(F)F)c6)nc5CC[C@]4(C)[C@H]3CC[C@]12C | 110% (inactive) |
| COc1ccccc1/C=C/C(=O)Nc1ccc(F)cc1 | 97.7% (inactive) |
| c1ccc(-c2ccc3c(c2)C2(CCNCC2)CN3)cc1 | 95.1% (inactive) |
| CN(C)c1ccc(C(=S)c2ccc(N(C)C)cc2)cc1 | 95.6% (inactive) |
| CCN(CC)CCCNc1cc(OC)c(OC)c2cccnc12 | 43.4% (inactive) |
| COc1cc(/C=C2\C(=O)N(CCCOc3cc(O)c4c(=O)cc(-c5ccccc5)oc4c3)c3ccccc32)cc(OC)c1O | 92.8% (inactive) |
| COC12C=C/C(=C(/C(=O)OCc3cncnc3)C(=O)CCCCCCCCC3(OC)C=C/C(=C(/C(=O)OCc4cncnc4)C(=O)CCCCCCCC1)O3)O2 | -70.7% (active) |

test system: COLO 205 colon; test: as above; conditions: 10 µM unless noted

| SMILES | growth |
| --- | --- |
| O=C1CCCCN1c1ccc(C2=NCCCN2)cc1 | 104% (inactive) |
| O=C(Oc1ccc2c(c1)sc1nc(-c3ccccc3)[nH]c(=O)c12)C(F)(F)F | 88.3% (inactive) |
| CCNC(=O)N1CCc2c(Br)c3c(c(OC)c2C1Cc1ccc(OC)cc1)OCO3 (stereo unspecified) | 3.06% (active) |
| Cc1ccccc1N1CCN(C(=S)c2ccccc2)CC1 | 106% (inactive) |
| CS(=O)(=O)Nc1cc(-c2ccc3ncnc(Nc4ccc(F)c(Cl)c4)c3c2)ccc1Cl | 58.7% (inactive) |
| Fc1cc2[nH]ncc2c2c3c(c(-c4cn[nH]c4C(F)(F)F)nc12)CCCC3 | -45.6% (active) |
| COc1ccc(CNc2ccc3nc(NC(=O)CN4CCCCCC4)sc3c2)cc1 | 82.4% (inactive) |
| COc1c2c(cc3c1C(=O)N[C@@H]1[C@@H](O)[C@@H](O)[C@H](O)C[C@@H]31)OCCO2 | 103% (inactive) |
| CCN1C(=O)N(c2ccccc2)C2NC(=S)N(/N=C/C=C/c3ccccc3OC)C21 (stereo unspecified) | 6.54% (active) |
| CSc1nc2ccc(C)cc2cc1/C=C1/C=C(c2ccccc2)NC1=O | 69.8% (inactive) |
| CC1=Nc2cnc(Nc3ccc(N4CCCCC4)cc3)nc2Nc2ccccc21 | 81.3% (inactive) |
| Nc1c(C(=O)Nc2cccc3ncccc23)sc2nc3c(cc12)CN(Cc1ccccc1)CC3 | 112% (inactive) |
| COCCn1cc(-c2nc(-c3cn(CCOC)c4ncccc34)cs2)c2cc(F)ccc21 | 35.5% (inactive) |
| COC(=O)[C@]1(C)CCC[C@]2(C)[C@H]3C[C@@H]4[C@H]5[C@@H]6CC/C(=N\OCC/C(N)=N/O)[C@H]5[C@@]3(CC[C@H]21)CC4(C(C)C)O6 | 72.1% (inactive) |
| c1ccc(-c2nc3ccccc3[nH]2)c(OCCCCCOc2ccccc2-c2nc3ccccc3[nH]2)c1 | 112% (inactive) |
| COc1ccc(NC(=O)c2ccc(Nc3ncnc4c3cnn4-c3cccc(F)c3)cc2)cc1 | 109% (inactive) |
| Cc1c2ncccc2nc2[nH]c3ccc(OCCN(C)C)cc3c12 | 19.1% (inactive) |
| Cc1ccc2cnc(N)c(C#Cc3cc(C(=O)Nc4ccc(CN5CCN(C)CC5)c(C(F)(F)F)c4)cnc3C)c2c1 | -41.2% (active) |
| Cc1ccc2c(c1)sc1nc(-c3c[nH]c4ccccc34)c(Nc3ccccc3)n12 | 107% (inactive) |
| C(=C(\C1=NCCN1)n1ccc2ccccc21)/c1ccccc1 | 107% (inactive) |

| SMILES | growth |
| --- | --- |
| Cc1ccc2c(c1)=C/C(=C\c1cc(-c3ccccc3)[nH]c1O)C(=O)N=2 | 33.1% (inactive) |
| Cc1cc(Cl)nc(N2CCN(CCNc3ccnc4cc(Cl)ccc34)CC2)n1 | -50.1% (active) |
| O=C(NNc1nc2cc(F)ccc2n2c(CN3CCOCC3)ccc12)c1ccccc1 | 1.54% (active) |
| CCN(CC)CCOc1ccc(/C(=C(\C)Cc2ccc(OC)cc2)c2ccc(OC(=O)NCc3ccccc3)cc2)cc1 | -56.1% (active) |
| COC(=O)c1c2c(c[n+]([O-])c1C)C(=O)C=C(NCc1ccccc1)C2=O | -73.7% (active) |
| O=S(=O)(Nc1cc(F)cc(F)c1)c1ccc(-c2cnc(C3CC3)o2)cc1 | 40.1% (inactive) |
| COc1ccc2c(c1)CC[C@@H]1[C@@H]2CC[C@]2(C)c3c(cc(C#N)c4c3sc3ccccc34)C[C@@H]12 | 110% (inactive) |
| C=C(c1ccc(C(=O)O)c(F)c1)c1cc2c(cc1C)C(C)(C)CCC2(C)C | 123% (inactive) |
| C[C@@H]1CN(c2cnc(C(=O)Nc3cc(F)cc4cccnc34)cn2)C[C@H](C)N1 | 13% (inactive) |
| c1cc(OCCN2CCCCC2)ccc1CNc1ccc2nc(CCC3CCCCC3)[nH]c2c1 | -66% (active) |
| COc1cc(/C=C/C(=O)c2cc(OC)c(OC)c(OC)c2)ccc1Oc1nc2c(c(=O)n(C)c(=O)n2C)n1C | -77% (active) |
| Clc1cccc(C2Cc3cnccc3-c3[nH]c4ccncc4c32)c1 (stereo unspecified) | 23.4% (inactive) |
| C=CCn1cc(-c2nc3ccccc3s2)c2cc(-c3ccc4c5c(cccc35)C(=O)N(CCO)C4=O)ccc21 | 116% (inactive) |
| CC(C)CCC[C@@H](C)[C@H]1CC[C@H]2[C@@H]3CC=C4c5sc(Nc6cc(C(F)(F)F)cc(C(F)(F)F)c6)nc5CC[C@]4(C)[C@H]3CC[C@]12C | 99.8% (inactive) |
| COc1ccccc1/C=C/C(=O)Nc1ccc(F)cc1 | 101% (inactive) |
| c1ccc(-c2ccc3c(c2)C2(CCNCC2)CN3)cc1 | 103% (inactive) |
| CN(C)c1ccc(C(=S)c2ccc(N(C)C)cc2)cc1 | 62% (inactive) |
| CCN(CC)CCCNc1cc(OC)c(OC)c2cccnc12 | 98.4% (inactive) |
| COc1cc(/C=C2\C(=O)N(CCCOc3cc(O)c4c(=O)cc(-c5ccccc5)oc4c3)c3ccccc32)cc(OC)c1O | 82.6% (inactive) |
| COC12C=C/C(=C(/C(=O)OCc3cncnc3)C(=O)CCCCCCCCC3(OC)C=C/C(=C(/C(=O)OCc4cncnc4)C(=O)CCCCCCCC1)O3)O2 | -30.5% (active) |

Source: PubChem BioAssay (NCI)
